From PubChem BioAssay AID651956 (Broad Institute, 2012)
Potency and affinity values are given separately. Records with an inconclusive call do not appear. A number with no mark means an inactive call.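 Rule for the calls: active = in every test run, a fitted half-maximal concentration for signal decrease at or below twice the highest tested concentration; inconclusive = runs disagree, flat 30 to 70% decrease, or poor fit; inactive = the rest.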

Assay: activation of miR-122 Renilla sensor silencing – cell-based, Huh7 psiCHECK-miR122, Renilla luciferase, cherry-picked, dose response (AID 651956);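 note: 0% = median neutral control wells and -100% = median positive control wells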
Details: Huh7 psiCHECK-miR122 Renilla luciferase reporter, 48 h; series mostly up to 35 µM; activity change, negative = signal decrease: at the top concentration

| Compound | activity change, negative = signal decrease [%] |
| --- | --- |
| OC[C@H]1[C@@H](c2ccccc2)[C@@H](CNCC2CCC2)N1CC1CC1 | 19.1 |
| Cc1cccc(NC(=O)C[C@H]2CC[C@H]3[C@@H](COc4ccc(NC(=O)NC(C)C)cc4C(=O)N3C)O2)c1 | -16.5 |
| Cc1ccc(S(=O)(=O)NCCCNS(C)(=O)=O)cc1 | -0.902 |
| CC(C)C(=O)Nc1ccc2c(c1)C(=O)N(C)[C@@H]1CC[C@@H](CC(=O)NCCc3ccccc3)O[C@H]1CO2 | 2.42 |
| CN1C(=O)c2cc(NC(=O)c3cccs3)ccc2OC[C@@H]2O[C@@H](CC(=O)N3CCOCC3)CC[C@H]21 | 0.812 |
| CN1C(=O)c2cc(NC(=O)C3CCOCC3)ccc2OC[C@H]2O[C@H](CC(=O)NCc3ccc4c(c3)OCO4)CC[C@@H]21 | -23.7 |
| CCCNC(=O)Nc1ccc2c(c1)OC[C@H](C)N(CCC)C[C@H](C)[C@H](OC)CN(C)C2=O | 70 |
| CN1C(=O)c2cc(NC(=O)Nc3ccccc3F)ccc2OC[C@@H]2O[C@@H](CC(=O)NCc3ccc(-c4ccccc4)cc3)CC[C@@H]21 | 111 |
| COC(=O)C[C@@H]1CC[C@@H]2[C@H](COc3ccc(NS(=O)(=O)c4ccc(F)cc4)cc3C(=O)N2C)O1 | 90.1 |
| Cc1ccccc1-c1nc(CN2CCCC(C(=O)NCCCN3CCOCC3)C2)c(C)o1 (centres undefined) | -7.02 |
| C/C=C/c1ccc([C@@H]2[C@@H](CO)N(Cc3ccccn3)[C@H]2CNC(=O)CC)cc1 | 80.4 |
| CN1C(=O)c2cc(NC(=O)c3cccs3)ccc2OC[C@@H]2O[C@H](CC(=O)NCC(F)(F)F)CC[C@H]21 | -19.1 |
| Cc1cnc(NC(=O)c2cc3c(C)nn(-c4ccccc4)c3s2)s1 | -11.8 |
| CN1C(=O)c2cc(NC(=O)Cc3ccccc3)ccc2OC[C@@H]2O[C@@H](CC(=O)O)CC[C@H]21 | 45.6 |
| COc1ccc(CN2CCc3c([nH]c4ccccc34)C2)c(OC)c1C | -17.6 |
| CN1C(=O)c2cc(NC(=O)c3cccs3)ccc2OC[C@@H]2O[C@@H](CC(=O)NCCN3CCCCC3)CC[C@H]21 | 120 |
| CC(C)C(=O)Nc1ccc2c(c1)C(=O)N(C)[C@H]1CC[C@@H](CC(=O)NCc3ccccc3F)O[C@H]1CO2 | 64.2 |
| Cc1ccc(OCCN2CCN(c3ncnc4sc(C)c(C)c34)CC2)cc1 | -40.6 |
| C=CCNC(=S)NNC(=O)c1cccn(Cc2ccc(Cl)c(Cl)c2)c1=O | -25.4 |
| CCOc1ccc(C(CCc2ccccc2)NC(=O)c2ccccc2F)cc1OCC (centres undefined) | 122 |

| Compound | activity change, negative = signal decrease [%] |
| --- | --- |
| COc1cccc(CNC(=O)C[C@@H]2CC[C@@H]3[C@@H](COc4ccc(NC(C)=O)cc4C(=O)N3C)O2)c1 | 11.7 |
| CN1C(=O)c2cc(NC(=O)Nc3ccc(Cl)cc3)ccc2OC[C@@H]2O[C@@H](CC(=O)NCCN3CCCCC3)CC[C@H]21 | -3.03 |
| CCCC(=O)Nc1ccc2c(c1)C(=O)N(C)[C@@H]1CC[C@@H](CC(=O)NCC(F)(F)F)O[C@H]1CO2 | 38.3 |
| COc1ccc(NS(=O)(=O)c2ccc(NC(=O)C(C)(C(F)(F)F)C(F)(F)F)cc2)nn1 | -17.6 |
| O=C(COc1cccc2ccccc12)Nc1nc2ccccc2[nH]1 | 64.7 |
| CNC(=O)C[C@H]1CC[C@H]2[C@@H](COc3ccc(NC(=O)C4CC4)cc3C(=O)N2C)O1 | 43.9 |
| Cn1c(NC(=O)c2ccco2)c(-c2ccccc2Cl)c(=O)c2ccccc21 | 2.86 |
| O=C(NCCCN1CCCC1)c1ccc(CSCc2cccc(Cl)c2)o1 | 5.27 |
| CCN(CC)S(=O)(=O)c1ccc(NC(=O)Nc2cccc(C(F)(F)F)c2)cc1 | 146 |
| CCCC(=O)Nc1ccc2c(c1)C(=O)N(C)[C@@H]1CC[C@H](CC(=O)NCCOC)O[C@H]1CO2 | 57.9 |
| CCc1nc2sc(C)c(C)c2c(=O)n1CCO | 51.5 |
| CN1C(=O)c2cc(NC(=O)c3cccs3)ccc2OC[C@@H]2O[C@@H](CC(=O)O)CC[C@H]21 | -15.8 |
| O=C(C1CCOCC1)N1C[C@H]2[C@@H](c3ccccc31)[C@@H](CO)N2Cc1ccccc1 | -21.2 |
| C/C=C/c1ccc([C@@H]2[C@@H](CO)N[C@@H]2CN(C(=O)C2CCCC2)C(C)C)cc1 | 72.6 |
| C/C(=N\Nc1cc(N2CCCCC2)nc(C)n1)c1ccc(Br)cc1 | 20.9 |
| COc1cc(NC(=O)c2c(F)c(F)c(F)c(F)c2F)c(OC)cc1Cl | -102 |
| CCCNC(=O)C[C@H]1CC[C@@H]2[C@H](COc3ccc(NS(=O)(=O)c4ccccc4C)cc3C(=O)N2C)O1 | 40.6 |
| CCNC(=O)C[C@H]1CC[C@H]2[C@H](COc3ccc(NS(C)(=O)=O)cc3C(=O)N2C)O1 | -8.52 |
| CC(C)Oc1ccc(CNCCC2(C(C)C)CCOC(C)(C)C2)cc1 (centres undefined) | 186 |
